# Reference: PMC7819943, “Rice protein-binding microarrays: a tool to detect cis-acting elements near promoter regions in rice”
# The full ranking holds about 39,000 sequences; the median of “fluorescence intensity (a.u.)” is about 4,300, and the highest 2% start at about 39,000. Only a selection was taken, and the highest values are over-represented in it overall.
# Target: T1, OsSMF1 (Oryza sativa, UniProt Q6ZLB0 1-436)
# T1 sequence: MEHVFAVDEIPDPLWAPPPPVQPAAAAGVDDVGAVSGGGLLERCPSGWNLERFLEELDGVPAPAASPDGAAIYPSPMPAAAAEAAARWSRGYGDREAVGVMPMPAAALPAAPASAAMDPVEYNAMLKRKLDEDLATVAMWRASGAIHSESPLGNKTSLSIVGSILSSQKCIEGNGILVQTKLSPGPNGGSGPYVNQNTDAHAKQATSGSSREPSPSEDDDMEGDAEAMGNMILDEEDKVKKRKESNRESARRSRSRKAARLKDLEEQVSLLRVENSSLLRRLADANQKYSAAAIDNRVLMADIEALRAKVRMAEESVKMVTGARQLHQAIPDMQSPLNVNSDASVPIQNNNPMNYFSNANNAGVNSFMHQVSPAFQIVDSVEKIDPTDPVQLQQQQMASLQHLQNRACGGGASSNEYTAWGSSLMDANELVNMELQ
# Assay: protein-binding microarray (RPBM); PBS, 2% BSA, 51.3 ng/ul salmon testes DNA, 50 uM zinc acetate, 200 nM TF, 25 C, 1 h; high values mean tight binding
# Conditions: protein: recombinant; tags: N-terminal polyhistidine and DsRed monomer fusion (pET32a); chain copies: 2; label: CyDye5-dUTP incorporated in the synthesized complementary strand; 3' TTTTT single-stranded linker to array surface; dsDNA, one strand shown
# Summary of the method: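 The binding signal for each feature is its fluorescence intensity in arbitrary units. An Axon 4000B scanner was used to read a custom Agilent array that had been made double-stranded with Cy5-dUTP primer extension, blocked with 2% BSA, incubated at 25 °C for 1 h with 200 nM protein in PBS, 2% BSA, salmon testes DNA and 50 µM zinc acetate, and washed. The protein was an N-terminal polyhistidine–DsRed transcription factor fusion from E. coli BL21-CodonPlus, purified on Ni–NTA.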
row,Sequence,binding signal
1,ACCGAGTAGATCACTTCCGTGCAAGTTGGTTGACAAGTATCGGAGTCACCTAGTGCAG,3480 fluorescence intensity (a.u.)
2,CTGCAGCAAACGACCAGCCATGTCACAGGTTGTGAAGGTCCGGAGTCACCTAGTGCAG,4600 fluorescence intensity (a.u.)
3,AGGAAGGAAGGAAGCAAAATGCTGACGTGTACATAAACCGCGGAGTCACCTAGTGCAG,16000 fluorescence intensity (a.u.)
4,CCTCCTTTTCTTCTCCACGTATACAATCAGTCTAGTTGGACGGAGTCACCTAGTGCAG,5040 fluorescence intensity (a.u.)
5,AAGTCGTTCACTCGGCAACGTGTCATCCGGATAGACGTTGCGGAGTCACCTAGTGCAG,6700 fluorescence intensity (a.u.)
6,TCGATCGACATGGTGAATTGGCGATCGGGTTGGCTCGGCTCGGAGTCACCTAGTGCAG,3170 fluorescence intensity (a.u.)
7,TGATGGCGGCTTTAGGTGACATGCAGCATTAAGTGGCATGCGGAGTCACCTAGTGCAG,4460 fluorescence intensity (a.u.)
8,TAATTCCAAGCTTGTTTCACCGACCTGCCAAACTCGATTGCGGAGTCACCTAGTGCAG,3270 fluorescence intensity (a.u.)
9,GGTTCCATGCCTCGCCGTTTATCTATCTAATTTACTAGCACGGAGTCACCTAGTGCAG,3170 fluorescence intensity (a.u.)
10,TGATCAATCAAGAAGACGATCGTGCCGATATCATGGCACCCGGAGTCACCTAGTGCAG,3940 fluorescence intensity (a.u.)
11,CATTCTTAATGTAAAATATGAATGTAAATGAAATGTATGCCGGAGTCACCTAGTGCAG,3840 fluorescence intensity (a.u.)
12,GGCGTTCTGCCGCCTGGCGCCGCTCGTCACGTACGAGGACCGGAGTCACCTAGTGCAG,3350 fluorescence intensity (a.u.)
13,TCCCACTCGATTTGGGAGAAAATACAGGGATTAAACTCTGCGGAGTCACCTAGTGCAG,3550 fluorescence intensity (a.u.)
14,AAACCAAAACCAAACCGAAGCTTCCCCATCTCGCGTGAACCGGAGTCACCTAGTGCAG,40800 fluorescence intensity (a.u.)
15,ACCCAAAGCCACCCGCAACAACCGACGACGACGACGACCGCGGAGTCACCTAGTGCAG,24100 fluorescence intensity (a.u.)
16,TTTCTAATTCGTCATTCACCTCTCTCCTCCATCTCTACCCCGGAGTCACCTAGTGCAG,3520 fluorescence intensity (a.u.)
17,GACACGTATGATTTGTGTGGTAGTACATAGCACGCACGCACGGAGTCACCTAGTGCAG,35800 fluorescence intensity (a.u.)
18,ACCACCCGAGACGCGACGTGGCGGCGGGCATGCAGCACCCCGGAGTCACCTAGTGCAG,5050 fluorescence intensity (a.u.)
19,CACTTTTATGACATTTTCAACCATACTATTTTCCTTAAAGCGGAGTCACCTAGTGCAG,39800 fluorescence intensity (a.u.)
20,AAACCCAATCCAGTTAGGAATAGAACATTAGATATCCAACCGGAGTCACCTAGTGCAG,3940 fluorescence intensity (a.u.)
21,GCCTGTAGCCTGGTGGTTACAAGAGCCTCAGTAGCACCTGCGGAGTCACCTAGTGCAG,3250 fluorescence intensity (a.u.)
22,GACTAATCAAACAATTTCCCTCGCTATTAGTCACTGACAGCGGAGTCACCTAGTGCAG,3590 fluorescence intensity (a.u.)

row,Sequence,binding signal
1,GGCTTCGGCCAGCTAGCCGCCACGTCTCCGCCGGTTTTAACGGAGTCACCTAGTGCAG,8270 fluorescence intensity (a.u.)
2,ATTTAATAGTCCGGGAGGCATGCTTACGGACAAGGACGAACGGAGTCACCTAGTGCAG,47100 fluorescence intensity (a.u.)
3,CAACACGCTCGATATCATCTAGTTAAACTAACCTAGTGTGCGGAGTCACCTAGTGCAG,42700 fluorescence intensity (a.u.)
4,TGCTTCGCCAGTGAATCGCGTGGATATAAATGGGCCTCTCCGGAGTCACCTAGTGCAG,3440 fluorescence intensity (a.u.)
5,CGCCCGAGAGCGAACGGCCGTCTGCCACGTCACTTTCGCCCGGAGTCACCTAGTGCAG,29100 fluorescence intensity (a.u.)
6,ACAGCAAACAAACGTAACACCTTAACACGTCATGCAGTTTCGGAGTCACCTAGTGCAG,15100 fluorescence intensity (a.u.)
7,TCCTCCCAAAGATAATTCAGCTGATGATATTTCCATATCTCGGAGTCACCTAGTGCAG,3210 fluorescence intensity (a.u.)
8,AGTGGAAGCAGGTCTTTTACTGATCGATCAAGGTCTGATGCGGAGTCACCTAGTGCAG,16800 fluorescence intensity (a.u.)
9,GTCTTTCCGAGTGGTGGCGGCGGTGGCTGATCTGCTTGTGCGGAGTCACCTAGTGCAG,3420 fluorescence intensity (a.u.)
10,GCGGTGGCGGTTGGGGTGGCGAGTGGGGAGGAGGAGGCGGCGGAGTCACCTAGTGCAG,5880 fluorescence intensity (a.u.)
11,AAAGATCAGAGAGACTACTAATCCGGTTTATTTACTGGCACGGAGTCACCTAGTGCAG,44100 fluorescence intensity (a.u.)
12,GCTTAATAAATTCGTCTCGCGGTTTAATGTTGGATTCTGTCGGAGTCACCTAGTGCAG,3670 fluorescence intensity (a.u.)
13,GGCTTAAGTCAAGCTAATTTTAGATATTTATTATTTTGTGCGGAGTCACCTAGTGCAG,3900 fluorescence intensity (a.u.)
14,CCGGCGGCAGTGGCCCGGCGGCGCCGCCACCTTCCGTGCCCGGAGTCACCTAGTGCAG,43700 fluorescence intensity (a.u.)
15,GACCATAAGTGTCCACGTATGCAAAACTCGACCTCCGTTTCGGAGTCACCTAGTGCAG,13800 fluorescence intensity (a.u.)
16,TCCTTGATCCTTTATTTGATATTTGTTTAGATATATAATTCGGAGTCACCTAGTGCAG,37900 fluorescence intensity (a.u.)
17,ACGGGCCGTGCTTGGGCCAGCGGCTCGGCACGTGGGCCGGCGGAGTCACCTAGTGCAG,3480 fluorescence intensity (a.u.)
18,GTGCGTTGTGTGGTTGGTTGGTCAGTGTCTGGGTGGTCACCGGAGTCACCTAGTGCAG,26000 fluorescence intensity (a.u.)
19,TCACCACCTCACTCCACTAACCAGAGAGAGAACGCAGCTACGGAGTCACCTAGTGCAG,21000 fluorescence intensity (a.u.)
20,TTCTCCGGCCGCCGCCGCCATCGCCGCCGGCCGTAGCATGCGGAGTCACCTAGTGCAG,56000 fluorescence intensity (a.u.)
21,ACATTGACTCAGCCACCACGTCACCTAAAATCGGGAACAGCGGAGTCACCTAGTGCAG,13000 fluorescence intensity (a.u.)
